# Among all 330,000 compounds or so, about 1,900 (0.58%) were called active. Inconclusive results (about 4%) are left out. Only a sample is shown. Entries with a potency or affinity are not part of this list. A number with no mark means an inactive call. No stated cut-off is given here; in the data, inconclusive means inhibition above about 70% without an active follow-up result; inactive means below that.
# Test: M. tuberculosis growth inhibition, HTS (AID 449762);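 further: bacterial growth assessed after seven days of incubation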
# Settings: M. tuberculosis H37Rv growth inhibition, 7H9 media; at 25 µM; hits give high values
row,Compound,inhibition [%]
1,CCOc1ccc(NC(=O)CCC(=O)Oc2ccc(C)cc2)cc1,-3.3
2,O=C(COC(=O)Cc1ccsc1)Nc1ccccc1,-4.1
3,C=CCNC(=S)NNC(=O)c1csc(CC)c1,-5.45
4,Cc1ccc(NC(=O)C(C)N=C2NS(=O)(=O)c3ccccc32)cc1F (stereo not drawn),11
5,CC(=O)N1CCN(c2ccc([N+](=O)[O-])c(-n3nc(C)cc3C)c2)CC1,1.6
6,CC(=O)N1CCN(c2ccc([N+](=O)[O-])cc2)CC1,-5.3
7,CCOc1ccccc1OCC(=O)OCC(=O)c1c(N)n(CC(C)C)c(=O)n(C)c1=O,0.88
8,CC(=O)OCC(=O)C1CCC2C3CC=C4CC(O)CCC4(C)C3CCC12C (stereo not drawn),-10.9
9,CN(Cc1cccc(Cl)c1Cl)C(=O)c1cccc(S(=O)(=O)N2CCN(Cc3ccccc3)CC2)c1,-12.3
10,Cc1nn(-c2ccc(F)cc2)c2nc(N)c(C#N)c(-c3ccc(O)c(O)c3)c12,1.53
11,COc1cc(-c2c(C#N)c(=O)[nH]c3c2c(C)nn3-c2ccccc2)ccc1O,51.3
12,O=C1c2ccc([N+](=O)[O-])cc2S(=O)(=O)N1Cc1ccccc1,-6.93
13,CCc1noc(C)c1C(=O)Nc1nc2ccc(F)cc2s1,68.5
14,CCc1noc(C)c1C(=O)Nc1nc(-c2cc(C)ccc2C)c(C)s1,-0.88
15,CC(=NCc1ccc2c(c1)OCO2)c1c(O)[nH]c(=O)[nH]c1=O,-12.3
16,CC(=NCc1cccnc1)C1=C(O)c2ccccc2C1=O,-1.08
17,CCn1c(=O)c2cc(C(=O)NCCC(C)C)sc2c2ccccc21,9.29
18,O=C(Cn1nnc2ccccc21)c1cccc([N+](=O)[O-])c1,-4.83
19,CN(C(=O)c1ccc(-c2ccccc2)cc1)C1CCCCC1,53.6
20,CCOc1ccc(NS(=O)(=O)c2ccc(C(=O)N(C)CC(=O)Nc3ccc(C)cc3)cc2)cc1,56.7

row,Compound,inhibition [%]
1,CCCSc1ccc(-c2nn(-c3ccccc3)cc2/C=C(/C#N)C(=O)NCCCOC)cc1,-1.57
2,CCSc1ccc(-c2nn(-c3ccccc3)cc2/C=C(/C#N)C(=O)NCCCOC)cc1,6.88
3,O=C(N/N=C(/CC(=O)c1cccs1)C(F)(F)F)c1ccc(O)cc1,33.1
4,O=C(N/N=C(\CC(=O)c1cccs1)C(F)(F)F)c1cccnc1,-1.08
5,CC(C)Nc1nc(NC(C)C)nc(OCCOC(=O)c2ccccc2)n1,2.84
6,CCOC(=O)[C@@H]1[C@H]2COc3cc(OC)ccc3[C@@H]2N2C(=O)N(c3ccc(C(F)(F)F)cc3)C(=O)[C@]12C,1.49
7,CCOC(=O)[C@@H]1[C@H]2COc3cc(OC)ccc3[C@H]2N2C(=O)N(c3ccc(C(F)(F)F)cc3)C(=O)[C@@]12C,6.64
8,O=C(CC1SC(=O)N(c2ccccc2)C1=O)Nc1ccc(Cl)cc1 (stereo not drawn),-2.72
9,O=C(N/N=C1\CCCc2ccccc21)c1cccc(Br)c1,17.8
10,O=C(NN=C1CCCC1)c1cccc(Br)c1,8.38
11,O=C(Nc1ccc(Nc2ccccc2)cc1)C1CC1,0.68
12,O=C(Nc1ccc(N2CCOCC2)cc1)C1CC1,-20.2
13,CC(C)(C)c1ccc(OCCC(=O)NNC(=O)c2ccccc2)cc1,-10.6
14,O=C(COc1ccc([N+](=O)[O-])cc1)N(Cc1cccs1)C1CCS(=O)(=O)C1 (stereo not drawn),-4.33
15,COc1ccccc1N1CCN(S(=O)(=O)CCNC(=O)CC2CCCCC2)CC1,-4.01
16,COCCNC(=O)C(c1ccc(C)cc1)N(C(=O)C(=O)NC1CCCC1)c1ccc2c(c1)OCCO2 (stereo not drawn),0.7
17,COCCNC(=S)N/N=C(\C)c1ccc(OC(F)F)cc1,2.04
18,COCCNC(=S)N/N=C(\C)c1ccc(O)cc1,-0.19
19,O=C(Nc1ccccc1-c1nc2ccccc2[nH]1)c1sc2ccccc2c1Cl,8.98
20,CCN1CCN(Cc2ccc(NC(=O)c3ccc(C)c(NC(=O)c4ccnnc4)c3)cc2C(F)(F)F)CC1,-1.41

row,Compound,inhibition [%]
1,CCN1CCN(Cc2ccc(NC(=O)c3ccc(C)c(NC(=O)c4ccc5n[nH]nc5c4)c3)cc2C(F)(F)F)CC1,4.3
2,COC(=O)c1cc(NC(=O)Cc2ccc(OC)cc2)cc(C(=O)OC)c1,-3.89
3,CC1CCC(NC(=O)COC(=O)C2=NN(c3ccccc3)C(=O)CC2)CC1 (stereo not drawn),1.24
4,COc1cccc2cc(C(=O)Nc3ccc(S(=O)(=O)NCC4CCCO4)cc3)c(=O)oc12 (stereo not drawn),1.32
5,Cc1ccccc1C(=O)/C(C#N)=N/Nc1c(C)n(C)n(-c2ccccc2)c1=O,-1.13
6,O=C(/C=C/c1c(F)cccc1Cl)Nc1ccncc1,9.18
7,O=C(Nc1ccc(OC(F)(F)F)cc1)c1ccc2nc[nH]c2c1,41.2
8,O=C(Nc1ccc(OC(F)(F)F)cc1)c1ccc2nccnc2c1,66.2
9,S=C(NCCC(c1ccccc1)c1ccccc1)Nc1ccc(Cl)cc1,1.85
10,O=c1cc(N2CCOCC2)cnn1-c1ccccc1,14.3
11,O=S(=O)(Nc1ccccc1)c1ccc(S(=O)(=O)N2CCCC2)cc1,-1.05
12,Nc1ncc([N+](=O)[O-])s1,-0.165
13,O=[N+]([O-])c1cc(-c2ncccn2)cs1,0.84
14,CCn1nnc(-c2ccccc2NS(=O)(=O)c2ccc(S(=O)(=O)N(C)C3CCCCC3)cc2)n1,2.36
15,N#Cc1ccccc1COC(=O)CCC(=O)c1cccs1,5.44
16,c1ccc2c(CNc3ccc(CNc4ncn[nH]4)cc3)cccc2c1,1.09
17,C/C(=N/NC(=O)c1ccccn1)c1ccncc1,39.2
18,C/C(=N\NC(=O)c1c[nH]c2ccccc12)c1ccco1,19.6
